The subject of experiment [1] is Plasmodium falciparum Sir2 (PF13_0152, Sir2A). Briefly: Plasmodium falciparum Sir2A binding compounds – biochemical, small-molecule microarray, 635 nm fluorescence, primary screen (AID 1098).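 Note: score merges spot fluorescence intensity with its signal-to-noise ratio.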 The following applies: fluorescence 635 nm, higher = more signal.
Experiment [2] is described as follows: probe aDKK1 binding to arrayed compounds – biochemical, biotinylated probe, 635/667 nm fluorescence, primary screen (AID 1099).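 Note: score merges 667nm spot fluorescence with signal to noise across triplicate slides.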 To be noted: small-molecule microarray, higher = more signal.
The nature of experiment [3]: probe aCHRDL2 binding to arrayed compounds – biochemical, biotinylated probe, 635/667 nm fluorescence, primary screen (AID 1100). The following applies: small-molecule microarray, higher = more signal.
Experiment [4] can be described thus: change in splice reporter luminescence, either direction, cell-based, HEK293, spliceosome inhibition project, primary screen (AID 1101).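 Note: HEK293 cells carrying a splicing-competent luciferase reporter gene; test concentration not given here.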 To be noted: HEK293 splicing luciferase reporter, 24 h, higher = more signal, called active from +8 up or from −8 down. On the technique in general: Reporter assays use an easily measured gene product as a stand-in for the process of interest.

Experiment [5] has as its target Fibroblast growth factor 10 (Homo sapiens) (UniProt O15520). In words: compounds binding fibroblast growth factor 10 – biochemical, small-molecule microarray, 635 nm fluorescence, primary screen (AID 1102). The following applies: FGF10 binding, fluorescence 635 nm, higher = more signal.
The subject of experiment [6] is glycogen synthase kinase-3 (GSK3A per assay name; protocol says GSK3B). In words: compounds binding glycogen synthase kinase-3 – biochemical, small-molecule microarray, 635 nm fluorescence, GSK3A, primary screen (AID 1103). Note: the record names both GSK3A and GSK3B. The following applies: fluorescence 635 nm, higher = more signal.
For experiment [7], the target named is Epidermal growth factor receptor (Homo sapiens) (UniProt P00533). In words: compounds binding epidermal growth factor receptor – biochemical, small-molecule microarray, 635 nm fluorescence, primary screen (AID 1104).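 Note: score merges 667 nm emission intensity with spot signal to noise over triplicate slides.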 To be noted: EGFR binding, higher = more signal.
Experiment [8] deals with Follistatin-related protein 3 (Homo sapiens) (UniProt O95633). Briefly: compounds binding follistatin-related protein 3 – biochemical, small-molecule microarray, 635 nm fluorescence, primary screen (AID 1105).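 Note: score merges emission near 667 nm and signal to noise per printed spot across three slides.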 To be noted: FSTL3 binding, higher = more signal.
For experiment [9], the target named is Dickkopf-related protein 1 (Homo sapiens) (UniProt O94907). In words: small molecules binding DKK1 protein – biochemical, small-molecule microarray, 635 nm fluorescence scan, primary screen (AID 1106).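 Note: score merges emission near 667 nm with signal to noise over three replicate slides.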 The following applies: higher = more signal.
In experiment [10] the test system is Inhibin beta A chain (activin A). Briefly: small molecules binding activin A – biochemical, small-molecule microarray, 635 nm fluorescence scan, primary screen (AID 1107).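 Note: mouse activin A protein probed at 4.33 µg/mL on printed slides; score merges bound-protein fluorescence near 667 nm with spot signal-to-noise.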 To be noted: INHBA, higher = more signal.
Experiment [11] relates to Human papillomavirus type 1a protein E7 (residues 44-93). In words: small molecules binding HPV E7 44-93 – biochemical, small-molecule microarray, residues 44-93, 635 nm fluorescence, primary screen (AID 1108).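 Note: E7 fragment applied at 1 µg/mL in TBST for 1 h at 4 C; score combines spot fluorescence with its signal to noise ratio.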 The following applies: fluorescence 635 nm, higher = more signal.
Experiment [12] can be described thus: hepatitis C replication reporter changes, two-sided – Huh7 cells, luciferase reporter, HCV replication inhibitor project, primary screen (AID 1109).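 Note: huh7 hepatoma cells harbouring a luciferase neomycin HCV replicon reporter; luciferase luminescence as measure of HCV replicon replication; test concentration not given here.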 To be noted: Huh7 HCV replicon luciferase reporter, 48 h; higher = more signal.
Experiment [13] concerns the target Left-right determination factor 2 (Homo sapiens) (UniProt O00292). Briefly: small molecules binding LEFTY2 protein – biochemical, small-molecule microarray, 635 nm fluorescence scan, primary screen (AID 1110). The following applies: higher = more signal.
Experiment [14] addresses Calmodulin-1 (Homo sapiens) (UniProt P0DP23). Briefly: small molecules binding calmodulin-1 with EGTA – biochemical, small-molecule microarray, Cy5-labelled CALM1, profiling panel (AID 1111).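 Note: labelled calmodulin applied in Tris saline Tween buffer holding calcium plus EGTA and DTT.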 To be noted: Cy5-CALM1 binding fluorescence, higher = more signal.
Experiment [15] shares this target. Briefly: small molecules binding Ca-loaded calmodulin-1 – biochemical, small-molecule microarray, Cy5-labelled CALM1, plus calcium, artefact control for SMM control-protein annotation, profiling panel (AID 1112).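 Note: score merges spot fluorescence with signal to noise from triplicate slides.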 To be noted: Cy5-CALM1 binding fluorescence, higher = more signal.
Experiment [16] is described as follows: probe aWnt5a binding to arrayed compounds – biochemical, biotinylated probe, 635/667 nm fluorescence, primary screen (AID 1113).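 Note: score merges 667 nm fluorescence intensity with signal-to-noise per printed feature.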 The following applies: small-molecule microarray, higher = more signal.
The nature of experiment [17]: probe aShh binding to arrayed compounds – biochemical, biotinylated probe, 635/667 nm fluorescence, primary screen (AID 1114).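 Note: probe is biotin-labelled aShh protein from a stem cell growth factor screen; measures binding of labelled protein to compounds printed on the slide; score merges feature fluorescence at 667 nm with signal-to-noise.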 To be noted: small-molecule microarray, higher = more signal.
Experiment [18] is described as follows: probe aNog binding to arrayed compounds – biochemical, biotinylated probe, 635/667 nm fluorescence, primary screen (AID 1115).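 Note: probe is biotinylated aNog protein used at 0.15 µg/mL for 1 h at 4 C; z-score combines 667 nm fluorescence of each spot with its signal to noise.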 To be noted: small-molecule microarray, higher = more signal.
Experiment [19] has as its target Torsin-1A-interacting protein 1 (Homo sapiens) (UniProt Q5JTV8). Briefly: compound microarray binding of lysate hLAP1 – cell lysate, small-molecule microarray, COS7 lysate, 635/667 nm fluorescence, primary screen (AID 1116). The following applies: 635 nm fluorescence, higher = more signal.
In experiment [20] the target is Alpha-bungarotoxin (Bungarus multicinctus) (UniProt P60615). In words: compounds binding labelled alpha-BTX control protein – biochemical, small-molecule microarray, Alexa647 label, 635/667 nm fluorescence, artefact control for SMM control protein annotation, profiling panel (AID 1117). To be noted: alpha-BTX-A647 binding fluorescence, higher = more signal.

SMILES strings stand for the structures. Activity calls are given as the source filed them.

Sequence of Follistatin-related protein 3 (Homo sapiens) (O95633 whole entry, looked up): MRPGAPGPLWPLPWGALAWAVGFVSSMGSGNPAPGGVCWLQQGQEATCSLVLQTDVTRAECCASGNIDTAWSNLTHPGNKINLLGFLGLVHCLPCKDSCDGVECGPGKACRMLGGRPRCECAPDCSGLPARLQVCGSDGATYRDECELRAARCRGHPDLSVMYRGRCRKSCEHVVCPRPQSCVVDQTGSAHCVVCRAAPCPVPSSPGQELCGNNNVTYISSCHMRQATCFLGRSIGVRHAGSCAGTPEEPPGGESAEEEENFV
Sequence of Epidermal growth factor receptor (Homo sapiens) (P00533 whole entry, looked up): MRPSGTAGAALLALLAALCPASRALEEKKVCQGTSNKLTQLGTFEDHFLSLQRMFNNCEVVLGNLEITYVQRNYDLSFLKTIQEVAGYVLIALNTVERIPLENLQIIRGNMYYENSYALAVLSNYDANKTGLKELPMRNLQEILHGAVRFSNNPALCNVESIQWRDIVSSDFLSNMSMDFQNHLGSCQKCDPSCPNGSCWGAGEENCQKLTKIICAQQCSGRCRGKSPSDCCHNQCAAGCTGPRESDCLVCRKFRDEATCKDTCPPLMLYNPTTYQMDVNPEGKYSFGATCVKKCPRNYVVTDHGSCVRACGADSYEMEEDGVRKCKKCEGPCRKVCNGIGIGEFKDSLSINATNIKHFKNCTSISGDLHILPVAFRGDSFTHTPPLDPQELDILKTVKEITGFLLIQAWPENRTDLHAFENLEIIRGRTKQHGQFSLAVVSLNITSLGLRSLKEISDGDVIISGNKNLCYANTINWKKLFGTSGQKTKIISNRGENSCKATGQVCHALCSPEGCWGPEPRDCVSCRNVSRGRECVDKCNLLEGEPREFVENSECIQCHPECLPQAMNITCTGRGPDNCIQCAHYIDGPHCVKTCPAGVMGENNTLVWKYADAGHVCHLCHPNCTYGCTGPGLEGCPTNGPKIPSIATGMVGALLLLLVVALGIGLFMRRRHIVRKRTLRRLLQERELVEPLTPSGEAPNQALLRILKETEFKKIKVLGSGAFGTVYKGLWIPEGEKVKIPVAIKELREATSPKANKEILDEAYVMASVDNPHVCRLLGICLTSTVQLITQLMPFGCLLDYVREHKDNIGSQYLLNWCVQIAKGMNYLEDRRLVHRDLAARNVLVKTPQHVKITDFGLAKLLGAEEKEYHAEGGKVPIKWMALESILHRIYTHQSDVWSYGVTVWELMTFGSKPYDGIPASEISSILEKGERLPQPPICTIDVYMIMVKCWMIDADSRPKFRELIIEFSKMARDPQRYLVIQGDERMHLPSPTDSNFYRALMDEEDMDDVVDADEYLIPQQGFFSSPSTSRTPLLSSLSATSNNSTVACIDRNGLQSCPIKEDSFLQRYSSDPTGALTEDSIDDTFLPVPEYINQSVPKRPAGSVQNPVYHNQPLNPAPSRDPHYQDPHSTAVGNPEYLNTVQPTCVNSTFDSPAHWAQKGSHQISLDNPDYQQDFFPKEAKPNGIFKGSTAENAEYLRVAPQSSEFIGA
Sequence of Fibroblast growth factor 10 (Homo sapiens) (O15520 whole entry, looked up): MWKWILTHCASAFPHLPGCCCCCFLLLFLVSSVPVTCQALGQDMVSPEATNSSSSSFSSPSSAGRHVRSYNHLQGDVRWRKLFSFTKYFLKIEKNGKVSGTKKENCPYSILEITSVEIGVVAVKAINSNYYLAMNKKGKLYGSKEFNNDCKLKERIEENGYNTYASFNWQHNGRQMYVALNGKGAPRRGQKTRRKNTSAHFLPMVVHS
Sequence of Alpha-bungarotoxin (Bungarus multicinctus) (P60615 whole entry, looked up): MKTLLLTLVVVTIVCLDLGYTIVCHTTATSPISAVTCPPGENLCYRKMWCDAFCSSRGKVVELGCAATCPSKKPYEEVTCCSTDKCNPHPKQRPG
Sequence of Torsin-1A-interacting protein 1 (Homo sapiens) (Q5JTV8 whole entry, looked up): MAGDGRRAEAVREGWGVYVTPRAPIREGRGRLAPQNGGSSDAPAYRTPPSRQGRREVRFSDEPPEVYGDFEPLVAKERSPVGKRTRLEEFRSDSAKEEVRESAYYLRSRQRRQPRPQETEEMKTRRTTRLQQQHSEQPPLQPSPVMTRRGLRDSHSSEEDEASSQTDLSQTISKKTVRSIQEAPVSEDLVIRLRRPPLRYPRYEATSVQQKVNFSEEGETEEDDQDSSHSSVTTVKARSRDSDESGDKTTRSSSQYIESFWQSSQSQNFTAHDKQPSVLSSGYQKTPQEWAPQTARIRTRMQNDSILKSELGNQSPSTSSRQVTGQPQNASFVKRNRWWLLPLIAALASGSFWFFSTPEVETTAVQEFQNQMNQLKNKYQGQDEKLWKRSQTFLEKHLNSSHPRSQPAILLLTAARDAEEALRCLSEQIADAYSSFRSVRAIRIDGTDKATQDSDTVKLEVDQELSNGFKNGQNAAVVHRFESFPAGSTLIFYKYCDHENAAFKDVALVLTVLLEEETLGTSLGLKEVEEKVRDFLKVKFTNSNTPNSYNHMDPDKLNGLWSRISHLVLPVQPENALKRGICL
Sequence of Dickkopf-related protein 1 (Homo sapiens) (O94907 whole entry, looked up): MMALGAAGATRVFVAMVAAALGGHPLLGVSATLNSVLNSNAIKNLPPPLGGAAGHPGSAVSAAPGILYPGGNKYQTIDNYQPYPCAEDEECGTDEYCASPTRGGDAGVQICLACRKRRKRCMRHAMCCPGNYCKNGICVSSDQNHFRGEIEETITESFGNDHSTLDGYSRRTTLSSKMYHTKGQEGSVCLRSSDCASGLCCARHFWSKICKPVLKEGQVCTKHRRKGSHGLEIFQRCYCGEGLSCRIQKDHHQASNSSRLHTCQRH
Sequence of Left-right determination factor 2 (Homo sapiens) (O00292 whole entry, looked up): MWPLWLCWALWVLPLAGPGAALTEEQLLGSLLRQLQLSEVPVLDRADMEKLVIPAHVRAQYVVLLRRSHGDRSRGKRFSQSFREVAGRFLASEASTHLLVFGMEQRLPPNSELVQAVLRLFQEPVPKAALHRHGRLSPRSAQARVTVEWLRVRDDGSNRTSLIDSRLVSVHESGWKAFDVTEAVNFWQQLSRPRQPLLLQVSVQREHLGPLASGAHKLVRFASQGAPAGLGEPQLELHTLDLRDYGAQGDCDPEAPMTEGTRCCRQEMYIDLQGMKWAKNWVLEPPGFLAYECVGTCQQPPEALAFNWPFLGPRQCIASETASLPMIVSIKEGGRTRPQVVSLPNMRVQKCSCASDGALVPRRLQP

As for `C=CCC(OC(C)=O)[C@@H]1[C@@H](N(Cc2ccc(-c3ccccc3)cc2)C(=O)c2cccc3ccccc23)c2cc(OCCCO)ccc2N1C(=O)Cc1ccc(OC)cc1` (stereo not given in full), the composite z-score in experiment [1] was 0.057; in [2], 0.267; in experiment [3], 0.516; in [5], 0.345; in experiment [6], -0.102; in experiment [7], 0.0253. Further, the composite z-score in experiment [8] is 0.13; in [9], -0.113; in experiment [10], 1.37; in experiment [11], -0.69; in experiment [13] it was -0.526; in [14], -0.424. Moreover, the composite z-score in [15] is 0.618; in experiment [16] it was -0.0405; in experiment [17], -0.0293; in experiment [18], -0.202; in experiment [19], -0.278; in experiment [20], 0.313. Besides, the z-score in experiment [4] is -0.149 (inactive); in [12], -0.235.

As to `CCCc1cc2c(n1CCc1ccc(Cl)cc1)C(C)C1CN(C(=O)c3ccccc3)C(C)(C(=O)OC)C21` (stereo not given), the composite z-score in experiment [1] is 0.462; in [2] it was 1.64; in experiment [3] it was 1.59; in experiment [5], 0.464; in experiment [6] it was -0.014; in experiment [7], -0.403. Moreover, the composite z-score in [8] was 0.252; in experiment [9], -1.92; in [10] it was 1.24; in [11], 0.274; in experiment [13], -0.338; in [14], 2.48. The composite z-score in [15] was 1.28; in [16], 0.16; in experiment [17] it was 0.241; in experiment [18] it was 1.24; in [19], 1.53; in experiment [20] it was 2.19. For the same compound, the z-score in experiment [4] was 3.17 (inactive); in experiment [12] it was -2.1.

For `C=C(COC)C(=O)CC[C@@H](OC(=O)c1ccccc1-c1ccccc1C(=O)O)c1ccc(OCCO)cc1`, the composite z-score in experiment [1] is 0.398; in [2] it was -0.321; in [3], 0.0721; in [5], 0.983; in experiment [6], -0.278; in [7] it was -0.487. For the same compound, the composite z-score in [8] was 0.684; in [9], 0.0668; in experiment [10] it was 1.08; in [11] it was -0.0675; in [13], 0.079; in experiment [14], -0.601. Further, the composite z-score in [15] is -0.942; in [16] it was -0.145; in [17] it was -0.304; in experiment [18], 0.338; in [19] it was 1.21; in experiment [20] it was -0.0978. The figures for the z-score in experiment [4] and in [12] were 0.833 (inactive) and -1.88, respectively.

Regarding `CCCC=C(CCC)[C@@H](NC(=O)OCC(C)C)c1ccc(C(=O)OC)cc1`, the composite z-score in experiment [1] was 0.458; in [2] it was -0.315; in experiment [3] it was -0.411; in experiment [5] it was 0.674; in experiment [6], 0.788; in [7], 0.471. Moreover, the composite z-score in [8] was 0.414; in experiment [9] it was 0.85; in experiment [10], -0.155; in [11] it was 0.903; in experiment [13], 0.66; in [14], 0.059. Also, the composite z-score in experiment [15] was -0.307; in experiment [16] it was -0.217; in [17], -0.138; in [18], -0.0496; in [19], 0.0246; in [20], -0.376. Besides, the values for the z-score in experiment [4] and in experiment [12] were -2.36 (inactive) and -1.02, respectively.

Turning to `COc1cc(CO)cc(I)c1O[C@H]1C=C(C(=O)NCCO)C[C@@H](NC2CCCCCC2)[C@@H]1O`, the composite z-score in experiment [1] is 0.515; in [2], -0.168; in experiment [3], -0.675; in [5], 1.38; in [6], 1.16; in experiment [7], 0.44. Further, the composite z-score in experiment [8] came to 1.29; in experiment [9], 0.772; in experiment [10] it was 0.0403; in [11], 1.15; in experiment [13], 0.867; in experiment [14], 0.475. In addition, the composite z-score in experiment [15] was -0.572; in [16] it was -0.129; in experiment [17], -0.0769; in [18], -0.0345; in [19], 0.484; in experiment [20], 0.0323. Besides, the z-score in [4] is -0.51 (inactive); in [12], -4.13.
